# Test results: PubChem BioAssay
# Calls of active or inactive are those of the source.
# Tests used:
# [1] = tested on: Human papillomavirus type 1a protein E7 (residues 44-93); test: HPV1a E7 fragment binders on microarrays, primary screen, biochemical, small-molecule microarray, residues 44-93, 635 nm fluorescence (AID 1108); conditions: small-molecule microarray binding, fluorescence 635 nm; higher = more signal;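 further: E7 fragment applied at 1 µg/mL in TBST for 1 h at 4 C; score combines spot fluorescence with its signal to noise ratio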
# [2] = modulators of HCV replicon luciferase signal, primary screen, HCV replication inhibitor project, Huh7 cells, luciferase reporter (AID 1109); conditions: 48 h, higher = more signal;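 further: huh7 hepatoma cells harbouring a luciferase neomycin HCV replicon reporter; luciferase luminescence as measure of HCV replicon replication; test concentration not given here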
# [3] = molecular target: Left-right determination factor 2 (Homo sapiens) (UniProt O00292); test: LEFTY2 binders on small-molecule microarrays, primary screen, biochemical, small-molecule microarray, 635 nm fluorescence scan (AID 1110); conditions: LEFTY2 binding, higher = more signal
# Sequence of Left-right determination factor 2 (Homo sapiens) (O00292 whole entry, looked up): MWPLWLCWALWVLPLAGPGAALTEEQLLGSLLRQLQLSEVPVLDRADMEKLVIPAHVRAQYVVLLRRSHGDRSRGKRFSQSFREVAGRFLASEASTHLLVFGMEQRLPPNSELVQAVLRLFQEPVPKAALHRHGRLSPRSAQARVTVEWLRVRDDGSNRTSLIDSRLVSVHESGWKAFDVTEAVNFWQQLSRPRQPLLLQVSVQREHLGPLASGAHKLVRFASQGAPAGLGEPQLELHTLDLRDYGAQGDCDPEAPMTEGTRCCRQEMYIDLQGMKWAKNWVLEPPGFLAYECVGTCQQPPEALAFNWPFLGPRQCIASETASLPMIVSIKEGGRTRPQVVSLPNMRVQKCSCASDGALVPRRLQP
# [4] = molecular target: Calmodulin-1 (Homo sapiens) (UniProt P0DP23); test: CALM1 binders on microarrays, EGTA buffer, profiling panel, biochemical, small-molecule microarray, Cy5-labelled CALM1 (AID 1111); conditions: Cy5-CALM1 binding fluorescence, higher = more signal;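 further: labelled calmodulin applied in Tris saline Tween buffer holding calcium plus EGTA and DTT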
# [5] = molecular target: Calmodulin-1 (Homo sapiens) (UniProt P0DP23); test: calcium-bound CALM1 binders on microarrays, profiling panel, artefact control for SMM control-protein annotation, biochemical, small-molecule microarray, Cy5-labelled CALM1, plus calcium (AID 1112); conditions: Cy5-CALM1 binding fluorescence, higher = more signal;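 further: score merges spot fluorescence with signal to noise from triplicate slides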
# [6] = small-molecule microarray binders of probe aWnt5a, primary screen, biochemical, biotinylated probe, 635/667 nm fluorescence (AID 1113); conditions: higher = more signal;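 further: score merges 667 nm fluorescence intensity with signal-to-noise per printed feature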
# [7] = small-molecule microarray binders of probe aShh, primary screen, biochemical, biotinylated probe, 635/667 nm fluorescence (AID 1114); conditions: higher = more signal;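 further: probe is biotin-labelled aShh protein from a stem cell growth factor screen; measures binding of labelled protein to compounds printed on the slide; score merges feature fluorescence at 667 nm with signal-to-noise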
# [8] = small-molecule microarray binders of probe aNog, primary screen, biochemical, biotinylated probe, 635/667 nm fluorescence (AID 1115); conditions: higher = more signal;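 further: probe is biotinylated aNog protein used at 0.15 µg/mL for 1 h at 4 C; z-score combines 667 nm fluorescence of each spot with its signal to noise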
# [9] = molecular target: Torsin-1A-interacting protein 1 (Homo sapiens) (UniProt Q5JTV8); test: LAP1 binders from COS7 cell lysate, primary screen, small-molecule microarray, 635/667 nm fluorescence (AID 1116); conditions: COS7-hLAP1 lysate binding, 635 nm fluorescence, higher = more signal
# Sequence of Torsin-1A-interacting protein 1 (Homo sapiens) (Q5JTV8 whole entry, looked up): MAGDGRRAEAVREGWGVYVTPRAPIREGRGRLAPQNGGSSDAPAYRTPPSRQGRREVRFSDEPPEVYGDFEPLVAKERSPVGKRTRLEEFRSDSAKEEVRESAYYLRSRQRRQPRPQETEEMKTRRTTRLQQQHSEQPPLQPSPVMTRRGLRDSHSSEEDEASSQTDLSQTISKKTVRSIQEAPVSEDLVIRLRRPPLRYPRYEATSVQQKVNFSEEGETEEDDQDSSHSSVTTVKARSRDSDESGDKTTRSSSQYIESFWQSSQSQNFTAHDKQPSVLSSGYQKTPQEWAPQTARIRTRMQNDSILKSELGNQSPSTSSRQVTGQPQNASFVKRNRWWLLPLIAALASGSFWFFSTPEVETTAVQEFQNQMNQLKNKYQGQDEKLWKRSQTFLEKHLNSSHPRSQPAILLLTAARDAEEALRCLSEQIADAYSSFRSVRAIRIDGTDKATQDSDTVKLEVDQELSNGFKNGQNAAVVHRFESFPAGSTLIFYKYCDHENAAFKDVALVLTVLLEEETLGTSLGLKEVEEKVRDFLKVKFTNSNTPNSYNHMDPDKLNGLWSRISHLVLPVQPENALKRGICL
# [10] = molecular target: Alpha-bungarotoxin (Bungarus multicinctus) (UniProt P60615); test: alpha-bungarotoxin binders on microarray, profiling panel, artefact control for SMM control protein annotation, biochemical, small-molecule microarray, Alexa647 label, 635/667 nm fluorescence (AID 1117); conditions: alpha-BTX-A647 binding fluorescence, higher = more signal
# Sequence of Alpha-bungarotoxin (Bungarus multicinctus) (P60615 whole entry, looked up): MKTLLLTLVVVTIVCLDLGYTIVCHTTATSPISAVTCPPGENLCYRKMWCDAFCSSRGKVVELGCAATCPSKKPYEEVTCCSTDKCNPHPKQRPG
# Albumin (Bos taurus) = Albumin (Bos taurus) (UniProt P02769); test: bovine serum albumin binders on microarray, profiling panel, artefact control for SMM control protein annotation, biochemical, small-molecule microarray, Alexa647 label, 635/667 nm fluorescence (AID 1118); conditions: BSA-A647 binding, fluorescence 635 nm, higher = more signal;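 further: score merges 667 nm emission intensity and signal-to-noise per printed compound spot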
# Sequence of Albumin (Bos taurus) (P02769 whole entry, looked up): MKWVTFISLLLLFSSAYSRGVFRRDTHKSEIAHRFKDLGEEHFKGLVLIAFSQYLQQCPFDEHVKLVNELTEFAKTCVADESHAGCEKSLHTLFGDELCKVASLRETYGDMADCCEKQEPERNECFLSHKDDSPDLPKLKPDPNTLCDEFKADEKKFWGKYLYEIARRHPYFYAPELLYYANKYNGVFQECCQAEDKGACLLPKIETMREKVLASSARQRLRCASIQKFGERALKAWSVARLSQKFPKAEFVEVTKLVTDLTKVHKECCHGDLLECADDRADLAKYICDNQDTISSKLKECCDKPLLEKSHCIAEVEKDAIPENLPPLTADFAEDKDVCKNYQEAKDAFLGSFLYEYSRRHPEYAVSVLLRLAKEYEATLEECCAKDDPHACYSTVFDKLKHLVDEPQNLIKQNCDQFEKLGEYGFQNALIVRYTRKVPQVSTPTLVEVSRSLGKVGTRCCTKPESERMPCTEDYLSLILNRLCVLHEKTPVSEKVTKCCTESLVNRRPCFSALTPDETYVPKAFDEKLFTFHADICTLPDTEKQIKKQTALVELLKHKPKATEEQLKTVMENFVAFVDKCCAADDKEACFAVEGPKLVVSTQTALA
# [11] = small-molecule microarray binders of probe aXIP, primary screen, biochemical, NeuroSMM set, 635/667 nm fluorescence (AID 1119); conditions: higher = more signal, called active from +8 up or from −8 down;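 further: probe is the protein aXip251-270 applied at 1 µg/mL to compound-printed slides; binding of probe to printed compounds measured as 667 nm fluorescence plus signal to noise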
# [12] = small-molecule binders of probe aNOTCH3, primary screen, biochemical, small-molecule microarray, 635/667 nm fluorescence (AID 1120); conditions: higher = more signal;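 further: probe is a biotin-tagged antibody raised against NOTCH3 rather than NOTCH3 protein; score merges spot fluorescence near 667 nm with spot signal to noise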
# [13] = small-molecule binders of probe aNOTCH2, primary screen, biochemical, small-molecule microarray, 635/667 nm fluorescence (AID 1121); conditions: higher = more signal;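 further: score merges feature fluorescence read at 667 nm with its signal to noise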
# [14] = molecular target: Carbonic anhydrase 2 (Homo sapiens) (UniProt P00918); test: CAII small-molecule binders, profiling panel, biochemical, small-molecule microarray, Alexa647-labelled CAII (AID 1122); conditions: CAII-A647 binding fluorescence, higher = more signal
# [15] = COS7 lysate on small-molecule microarray, probe aHis, 635 nm (AID 1123); conditions: COS7 cell lysate, fluorescence, higher = more signal;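 further: z-score combines 667nm fluorescence intensity with signal-to-noise per printed compound spot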
# [16] = compound binding in COS7 lysate, probe aLAP1, primary screen, cell lysate, small-molecule microarray (AID 1124); conditions: probe aLAP1, fluorescence, higher = more signal;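 further: lysate comes from COS7 cells expressing LAP1 and is applied at 0.3 µg/mL; score merges spot fluorescence near 667 nm with signal-to-noise over triplicate slides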
# Sam68 (KHDRBS1) = test: Sam68 small-molecule binders, primary screen, biochemical, small-molecule microarray, 635 nm fluorescence (AID 1125); conditions: small-molecule microarray binding, higher = more signal;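 further: score merges 667 nm channel intensity with signal to noise over triplicate slides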
# [17] = tested on: Chordin-like protein 2 (CHRDL2); test: CHRDL2 small-molecule binders, primary screen, biochemical, small-molecule microarray, 635 nm fluorescence (AID 1126); conditions: small-molecule microarray binding, fluorescence 635 nm; higher = more signal;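 further: printed compound slides probed with Chrdl2 protein at 4 µg/mL for 1 h at 4 C; score merges 667 nm emission intensity with signal to noise over three replicate slides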
# [18] = molecular target: Concanavalin-A (Canavalia ensiformis) (UniProt P02866); test: ConA small-molecule binders, primary screen, artefact control for SMM control protein annotation, biochemical, small-molecule microarray, Alexa647 label, 635 nm (AID 1127); conditions: ConA-A647 binding fluorescence, higher = more signal;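 further: z combines 667 nm emission intensity with signal-to-noise across three replicate slides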
# Sequence of Concanavalin-A (Canavalia ensiformis) (P02866 whole entry, looked up): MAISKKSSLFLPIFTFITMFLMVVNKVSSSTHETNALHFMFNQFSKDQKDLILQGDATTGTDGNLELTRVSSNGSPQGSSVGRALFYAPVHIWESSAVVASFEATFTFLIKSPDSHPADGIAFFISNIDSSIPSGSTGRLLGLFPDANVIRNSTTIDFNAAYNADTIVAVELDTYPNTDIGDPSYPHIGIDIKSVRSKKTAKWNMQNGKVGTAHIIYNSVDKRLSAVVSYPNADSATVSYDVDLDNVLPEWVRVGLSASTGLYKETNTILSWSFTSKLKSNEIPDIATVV
smiles,measurement,setting,value
COCCOC(=O)N1C(=O)[C@@]2(c3cc(C#CC4(O)CCCCCC4)ccc31)[C@H](C(=O)N1CCN(c3ncccn3)CC1)[C@H]1C(=O)O[C@H](c3ccccc3)[C@H](c3ccccc3)N1[C@@H]2c1ccccc1OCCO,composite z-score,[1],1.37
same,z-score,[2],-2.22
same,composite z-score,[3],1.2
same,composite z-score,[4],0.348
same,composite z-score,[5],0.0618
same,composite z-score,[6],-0.184
same,composite z-score,[7],0.116
same,composite z-score,[8],-0.263
same,composite z-score,[9],0.334
same,composite z-score,[10],0.684
same,composite z-score,Albumin (Bos taurus),-0.22
same,composite Z-score,[11],0.572 (inactive)
same,composite z-score,[12],0.22
same,composite z-score,[13],-0.0826
same,composite z-score,[14],0.384
same,composite z-score,[15],0.506
same,composite z-score,[16],-0.176
same,composite z-score,Sam68 (KHDRBS1),1.26
same,composite z-score,[17],0.902
same,composite z-score,[18],1.13
Cc1c(NC(=O)/C(C#N)=C/c2ccccc2Cl)c(=O)n(-c2ccccc2)n1C,composite z-score,[1],-0.11
same,z-score,[2],0.614
same,composite z-score,[3],0.453
same,composite z-score,[4],1.01
same,composite z-score,[5],-0.154
same,composite z-score,[6],-0.0377
same,composite z-score,[7],-0.588
same,composite z-score,[8],-0.226
same,composite z-score,[9],0.858
same,composite z-score,[10],0.42
same,composite z-score,Albumin (Bos taurus),0.942
same,composite Z-score,[11],-0.683 (inactive)
same,composite z-score,[12],-0.0048
same,composite z-score,[13],-0.011
same,composite z-score,[14],0.704
same,composite z-score,[15],1.08
same,composite z-score,[16],0.237
same,composite z-score,Sam68 (KHDRBS1),0.247
same,composite z-score,[17],0.107
same,composite z-score,[18],0.996
C[C@]1(C(=O)O)c2ccccc2C(=O)N(Cc2ccc(OC(F)(F)F)cc2)[C@H]1c1ccc(CO)cc1,composite z-score,[1],-0.829
same,z-score,[2],-0.102
same,composite z-score,[3],-0.618
same,composite z-score,[4],1.03
same,composite z-score,[5],0.714
same,composite z-score,[6],-0.129
same,composite z-score,[7],0.147
same,composite z-score,[8],0.265
same,composite z-score,[9],0.703
same,composite z-score,[10],1.56
same,composite z-score,Albumin (Bos taurus),0.12
same,composite Z-score,[11],0.219 (inactive)
same,composite z-score,[12],-0.104
same,composite z-score,[13],0.109
same,composite z-score,[14],0.73
same,composite z-score,[15],1.61
same,composite z-score,[16],0.902
same,composite z-score,Sam68 (KHDRBS1),-0.0536
same,composite z-score,[17],-0.758
same,composite z-score,[18],-0.783
C[C@@H]1ON(c2ccc(I)cc2)[C@H](c2ccc(OC(=O)OC(C)(C)C)cc2)[C@H]1C(=O)N1C(=O)OC[C@H]1Cc1ccccc1,composite z-score,[1],1.15
same,z-score,[2],-1.12
same,composite z-score,[3],0.628
same,composite z-score,[4],0.501
same,composite z-score,[5],-0.502
same,composite z-score,[6],-0.241
same,composite z-score,[7],-0.0431
same,composite z-score,[8],-0.321
same,composite z-score,[9],0.362
same,composite z-score,[10],0.943
same,composite z-score,Albumin (Bos taurus),0.578
same,composite Z-score,[11],0.0054 (inactive)
same,composite z-score,[12],-0.0043
same,composite z-score,[13],-0.14
same,composite z-score,[14],0.574
same,composite z-score,[15],0.527
same,composite z-score,[16],-0.36
same,composite z-score,Sam68 (KHDRBS1),1.15
same,composite z-score,[17],0.376
same,composite z-score,[18],1.09
C=CCNC(=O)[C@@H]1[C@H]2C(=O)O[C@H](c3ccccc3)[C@H](c3ccccc3)N2[C@H](c2ccc(O)cc2)[C@@]12C(=O)N(C(=O)OCCOC)c1ccc(C#CCCO)cc12,composite z-score,[1],-0.472
same,z-score,[2],-0.118
same,composite z-score,[3],0.863
same,composite z-score,[4],0.355
same,composite z-score,[5],0.349
same,composite z-score,[6],-0.0276
same,composite z-score,[7],-0.0011
same,composite z-score,[8],0.565
same,composite z-score,[9],0.394
same,composite z-score,[10],2.29
same,composite z-score,Albumin (Bos taurus),-0.906
same,composite Z-score,[11],0.232 (inactive)
same,composite z-score,[12],0.364
same,composite z-score,[13],-0.0191
same,composite z-score,[14],0.561
same,composite z-score,[15],1.88
same,composite z-score,[16],0.459
same,composite z-score,Sam68 (KHDRBS1),1.29
same,composite z-score,[17],0.467
same,composite z-score,[18],1.17
CCc1cccc(NC(=O)O[C@H]2[C@H](OC(=O)Nc3ccccc3)[C@H](OC(=O)Nc3ccccc3)[C@@H](OC)O[C@@H]2CO)c1,composite z-score,[1],1.44
same,z-score,[2],-3.86
same,composite z-score,[3],0.0274
same,composite z-score,[4],1.26
same,composite z-score,[5],-0.101
same,composite z-score,[6],-0.0006
same,composite z-score,[7],0.23
same,composite z-score,[8],1.11
same,composite z-score,[9],1.03
same,composite z-score,[10],0.0456
same,composite z-score,Albumin (Bos taurus),0.902
same,composite Z-score,[11],1.21 (inactive)
same,composite z-score,[12],0.211
same,composite z-score,[13],-0.0481
same,composite z-score,[14],0.663
same,composite z-score,[15],2.57
same,composite z-score,[16],0.814
same,composite z-score,Sam68 (KHDRBS1),1.29
same,composite z-score,[17],-0.539
same,composite z-score,[18],1
